Experimental data taken from PubChem BioAssay (NCI).
This is part of a sample that, as a whole, favours compounds with a hit. Of some 83,000 tested, about 20% had one in any assay.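 48-hour exposure, single concentration, 96-well plates; percent growth endpoint where 0 means no net growth. Active: below 10.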 Values without a mark were called inactive. Activity calls are given as the source filed them.

Tested on: CCRF-CEM leukemia
Assay: NCI-60 one-dose screen, 48 h (100 = growth as untreated, 0 = no growth, -100 = all killed)
Details: 10 µM unless noted
Method: Growth inhibition of the CCRF-CEM human tumor cell line is measured as a screen for anti-cancer activity. Cells are grown in 96 well plates and exposed to the test compound for 48 hours. Compounds are tested at a single concentration, which is 10^-5 M for most compounds. The reported endpoint is percent growth (GI% or GIPRCNT), where numbers from 0 - 100% represent growth inhibition, and numbers from -100% - 0 represent cell death. For example, a value of 40 represents 60% growth inhibition. A value of 0 means no net growth occurred over the course of the experiment. A value of -40 indicates 40% of cells at the beginning of the experiment died by the end of the experiment. A value of -100 means all cells are dead at the end of the experiment.
NCI-60 Human Tumor Cell Lines Screen was performed using the standard one-dose NCI protocol, which is described in more detail at https://dtp.cancer.gov/discovery_development/nci-60/default.htm.
Compounds with GIPRCNT values below 10 were considered active. Activity score was based on GIPRCNT using the following formula: […]
Score is 0 for GIPRCNT values of 100 or above, 50 for GIPRCNT values of 0, and 100 for GIPRCNT values of -100.

Row | Structure (SMILES) | growth
1 | CC(=O)Nc1cccc(Nc2nc(N[C@H]3CCCc4ccccc43)c3ccccc3n2)c1 | 103%
2 | COc1cc2c(c(OC)c1OC)C(=O)CC(c1cccc(NC(=O)c3cc(NC(=O)[C@H](CO)NC(=O)OC(C)(C)C)ccc3Cl)c1)O2 (stereo not given in full) | 21.8%
3 | O=C(c1ccc(OCCN2CCOCC2)cc1)C1[C@H](c2ccc(Cl)cc2)[C@@H](c2ccccc2)NC12C(=O)Nc1ccc(Br)cc12 (stereo not given in full) | 20.7%
4 | COc1ccc(/C=C/c2nc3ccccc3c(=O)n2CC(=O)Nc2ccc(Cl)cc2)cc1 | 108%
5 | COc1ccc(C(=O)/C=C/c2cccc(Cl)c2Cl)cc1S(N)(=O)=O | 0.527% (active)
6 | COc1ccc(-c2c(Nn3cnnn3)no[n+]2[O-])cc1 | 40.6%
7 | O=C(COc1ccc(NC(=O)Nc2ccc(Cl)c(Cl)c2)cc1)N=Nc1c(O)[nH]c2ccccc12 | 37.3%
8 | COc1ccc2[nH]c(=O)c(CSc3nccc(-c4ccc(OC)c(OC)c4)n3)cc2c1 | 31.3%
9 | N/C(=N\c1nc2ccccc2s1)NC(=O)Nc1ccc(Cl)cc1Cl | 5.6% (active)
10 | O=C(COc1ccc(NC(=O)Nc2ccc(Cl)c(Cl)c2)cc1)N=Nc1c(O)[nH]c2ccc([N+](=O)[O-])cc12 | 30.4%
11 | CCCCCCCCc1ccc(C(=O)Nc2ccc(C)cc2C(=O)O)cc1C | 79.8%
12 | CC1CN(c2oc(-c3ccc([N+](=O)[O-])cc3)nc2C#N)CC(C)O1 (stereo not given) | 100%
13 | O=C(NNc1nc2cc(C(F)(F)F)ccc2n2cccc12)c1cnccn1 | 6.27% (active)
14 | CC(C)CSc1nc(NCCc2c[nH]c3ccccc23)c(C#N)c(-c2ccc(F)cc2)n1 | 22.1%
15 | CCN(CC)CCOc1ccc(Nc2ncc3cc(-c4ccc(O)c(C#N)c4)c(=O)n(C)c3n2)cc1 | -25.5% (active)
16 | COc1ccc(C(=O)/C=C/c2cccnc2)cc1S(N)(=O)=O | 5.54% (active)
17 | O=C(Cn1nc(-c2ccccc2)ccc1=O)N/N=C/c1ccc(N2CCOCC2)cc1 | 92.5%
18 | N#Cc1cnn(C(=O)c2ccccc2Br)c1NC(=O)c1ccc(Br)cc1Cl | 94.5%
19 | COC(=O)C[C@](O)(CCCC(C)(C)O)C(=O)O[C@H]1C(OC)=C[C@@]23CCCN2CCc2cc4c(cc2[C@@H]13)OCO4 | -5.84% (active)
20 | O=c1[nH]n(C(=S)N/N=C/c2ccccc2Cl)c(=O)c2ccccc12 | -11.2% (active)

Row | Structure (SMILES) | growth
21 | Cc1ccc(C(SCCNCc2cc(N(C)C)ccn2)(c2ccccc2)c2ccccc2)cc1 | -3.65% (active)
22 | C=C1CCC2C3(C)COC(c4ccc(F)cc4)OC3CCC2(C)C1CC(O)C1=CCOC1=O (stereo not given) | 21.4%
23 | Cc1ccc(NC(=O)[C@]23CCC(C)(C)CC2C2=CCC4[C@@]5(C)C[C@@H](O)[C@H](O)[C@@](C)(CO)C5CC[C@@]4(C)[C@]2(C)CC3)cc1 (stereo not given in full) | -1.64% (active)
24 | N/C(=N\c1nc2ccccc2s1)NC(=O)NCCCCCCO | 60.3%
25 | N#Cc1c(-c2cccc(O)c2O)cc(-c2ccc3ccccc3c2)[nH]c1=O | 13.4%
26 | Cc1ccc(S(=O)(=O)c2nc(S(=O)(=O)c3ccc(C)cc3)c(N3CCN(C)CC3)s2)cc1 | 19.7%
27 | CCCCCCCS(=O)(=O)N1CCCC(C(=O)Nc2nc3ccc(NC(=O)c4ccc(F)c(OC)c4F)cc3s2)C1 (stereo not given) | 50.2%
28 | C=C1CC[C@@H]2[C@]3(C)COC(c4cn[nH]c4-c4ccc(Br)cc4)O[C@@H]3CC[C@@]2(C)[C@@H]1C/C=C1/C(=O)OCC1O (stereo not given in full) | -6.18% (active)
29 | Nc1n[nH]c2cccc(C#Cc3cccc(NC(=O)c4cccc(Cl)c4)c3)c12 | 15%
30 | COc1ccc(C(=O)/C=C/c2ccc(Cl)c(Cl)c2)cc1S(N)(=O)=O | 12.4%
31 | O=C1/C(=C/C2=Cc3ccccc3OC2)SC(=S)N1c1ccccc1F | 97.5%
32 | COc1ccc(NC(=O)Cn2c(O)c(N=Nc3ccc(S(N)(=O)=O)cc3)c3ccccc32)cc1 | 85.3%
33 | COc1ccc2c(c1)c(-c1cc3nc(-c4cn(C)c5ncc(Br)cc45)cc(N)n3n1)cn2C | -29.2% (active)
34 | CCOC(=O)c1ccc(Nc2nc(NN)nc(-c3ccc(F)cc3)c2C#N)cc1 | 91.9%
35 | Cn1cc(-c2cc(N)n3nc(-c4cn(C)c5ccccc45)cc3n2)c2cc(Cl)ccc21 | -5.76% (active)
36 | O=C(C1=CNC(=S)NC1c1ccc(O)cc1)c1cc2ccccc2oc1=O (stereo not given) | 92%
37 | CCOC(=O)C1=C(N)N(c2ccccc2)C2=C(C(=O)CC(C)(C)C2)C1c1ccc(N2CCOCC2)cc1 (stereo not given) | 105%
38 | CCCCSc1nc(NCCc2c[nH]c3ccccc23)c(C#N)c(-c2ccc(OC)cc2)n1 | 27.8%
39 | Cn1cc(-c2cc(N)n3nc(-c4cn(C)c5ncc(Br)cc45)cc3n2)c2cc(Br)cnc21 | 3.66% (active)
40 | C=C1CC[C@@H]2[C@]3(C)COC(c4cn[nH]c4-c4ccc(F)cc4)O[C@@H]3CC[C@@]2(C)[C@@H]1C/C=C1/C(=O)OCC1O (stereo not given in full) | -3.97% (active)
